According to PMC8384837, “Expanding the binding specificity for RNA recognition by a PUF domain”:
Residue numbers refer to the chain shown, from its start.

What was measured:
Test in all cases: yeast three-hybrid, YBZ-1, SC-Leu-His + 0.5 mM 3-AT, 4 days
Conditions in all cases: tags: N-Gal4 AD-HA kept; label: inside an RPR1-promoter hybrid RNA with tandem MS2 sites; ssRNA
[1] = molecular target: PUM1 PUF domain R5-LHS (Homo sapiens, UniProt Q14671 828-1176, C1007L;R1008H;Q1011S)
Method in brief: (§1)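 The interaction score is the log change in how often each variant appears, from input to selection. Frequencies came from PCR-amplified, Illumina-sequenced repeat regions of Pumilio-1 PUF domain libraries grown in strain YBZ-1 (LexA–MS2 coat fusion, HIS3 reporter) alongside matching RNA elements. Input plates were SC-Leu and selection plates were SC-Leu-His + 0.5 mM 3-AT, each for four days, and the log2 calculation used a pseudocount of 1 where a variant was absent.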

[2] = molecular target: PUM1 PUF domain R5-GRT (Homo sapiens, UniProt Q14671 828-1176, C1007G;Q1011T)
Method in brief: as §1

[3] = molecular target: PUM1 PUF domain R5-RGA (Homo sapiens, UniProt Q14671 828-1176, C1007R;R1008G;Q1011A)
Method in brief: as §1

[4] = molecular target: T1, PUM1 PUF domain R6-RYC (Homo sapiens, UniProt Q14671 828-1176, N1043R;Q1047C)
T1 sequence: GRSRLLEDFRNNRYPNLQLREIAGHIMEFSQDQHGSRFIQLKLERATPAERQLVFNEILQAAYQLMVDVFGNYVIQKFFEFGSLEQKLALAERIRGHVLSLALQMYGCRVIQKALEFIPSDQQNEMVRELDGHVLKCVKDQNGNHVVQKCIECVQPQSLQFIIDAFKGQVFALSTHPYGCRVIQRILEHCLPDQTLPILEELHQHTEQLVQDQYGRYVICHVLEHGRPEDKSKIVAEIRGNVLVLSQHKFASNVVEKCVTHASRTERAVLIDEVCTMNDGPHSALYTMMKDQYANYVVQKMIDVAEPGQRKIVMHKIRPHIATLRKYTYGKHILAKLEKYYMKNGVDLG
Method in brief: as §1

[5] = molecular target: T2, PUM1 PUF domain R6-SWS (Homo sapiens, UniProt Q14671 828-1176, N1043S;Y1044W;Q1047S)
T2 sequence: T1 sequence with R216S, Y217W, C220S
Method in brief: as §1

[6] = molecular target: T3, PUM1 PUF domain R6-GWR (Homo sapiens, UniProt Q14671 828-1176, N1043G;Y1044W;Q1047R)
T3 sequence: T1 sequence with R216G, Y217W, C220R
Method in brief: as §1

[7] = molecular target: PUM1 PUF domain R8-KHV (Homo sapiens, UniProt Q14671 828-1176, N1122K;Y1123H;Q1126V)
Method in brief: as §1

[8] = molecular target: PUM1 PUF domain R4-PYD (Homo sapiens, UniProt Q14671 828-1176, N971P;H972Y;Q975D)
Method in brief: as §1

[9] = molecular target: PUM1 PUF domain R1-EKK (Homo sapiens, UniProt Q14671 828-1176, S863E;R864K;Q867K)
Method in brief: as §1

[10] = molecular target: T4, PUM1 PUF domain R6-VWH (Homo sapiens, UniProt Q14671 828-1176, N1043V;Y1044W;Q1047H)
T4 sequence: T1 sequence with R216V, Y217W, C220H
Method in brief: as §1

## GGCUAGAACUAGUGGAUCCCCCGGCGCCCGGCGGCUCGAGCCCGGGUAAGUGUCAAUAGUCUGCAUGCCGCCGGGCGCCAUGCCUGCAGGUCGACUCUAGAAAACAUG
[1]
  binding signal: 2.24 log2 enrichment (interaction score)
[2]
  binding signal: 0.6 log2 enrichment (interaction score)
[3]
  binding signal: 2.27 log2 enrichment (interaction score)

## GGCUAGAACUAGUGGAUCCCCCGGCGCCCGGCGGCUCGAGCCCGGGUAAGUGUAAAUAGUCUGCAUGCCGCCGGGCGCCAUGCCUGCAGGUCGACUCUAGAAAACAUG
[4]
  binding signal: 4.42 log2 enrichment (interaction score)
[5]
  binding signal: 4.04 log2 enrichment (interaction score)
[2]
  binding signal: 2.94 log2 enrichment (interaction score)
[6]
  binding signal: 6.56 log2 enrichment (interaction score)

## GGCUAGAACUAGUGGAUCCCCCGGCGCCCGGCGGCUCGAGCCCGGGUAAGCGUAAAUAGUCUGCAUGCCGCCGGGCGCCAUGCCUGCAGGUCGACUCUAGAAAACAUG
[7]
  binding signal: 2.09 log2 enrichment (interaction score)

## GGCUAGAACUAGUGGAUCCCCCGGCGCCCGGCGGCUCGAGCCCGGGUAAGUGUUAAUAGUCUGCAUGCCGCCGGGCGCCAUGCCUGCAGGUCGACUCUAGAAAACAUG
[1]
  binding signal: 5.04 log2 enrichment (interaction score)
[2]
  binding signal: 3.02 log2 enrichment (interaction score)
[3]
  binding signal: 1.01 log2 enrichment (interaction score)

## GGCUAGAACUAGUGGAUCCCCCGGCGCCCGGCGGCUCGAGCCCGGGUAAGUGUGAAUAGUCUGCAUGCCGCCGGGCGCCAUGCCUGCAGGUCGACUCUAGAAAACAUG
[2]
  binding signal: 2.87 log2 enrichment (interaction score)

## GGCUAGAACUAGUGGAUCCCCCGGCGCCCGGCGGCUCGAGCCCGGGUAAGGGUAAAUAGUCUGCAUGCCGCCGGGCGCCAUGCCUGCAGGUCGACUCUAGAAAACAUG
[7]
  binding signal: 2.26 log2 enrichment (interaction score)

## GGCUAGAACUAGUGGAUCCCCCGGCGCCCGGCGGCUCGAGCCCGGGUAAGUGCAAAUAGUCUGCAUGCCGCCGGGCGCCAUGCCUGCAGGUCGACUCUAGAAAACAUG
[6]
  binding signal: 3.5 log2 enrichment (interaction score)

## GGCUAGAACUAGUGGAUCCCCCGGCGCCCGGCGGCUCGAGCCCGGGUAAGUGUAUAUAGUCUGCAUGCCGCCGGGCGCCAUGCCUGCAGGUCGACUCUAGAAAACAUG
[8]
  binding signal: 5.78 log2 enrichment (interaction score)

## GGCUAGAACUAGUGGAUCCCCCGGCGCCCGGCGGCUCGAGCCCGGGUAAGUGUAAAUUGUCUGCAUGCCGCCGGGCGCCAUGCCUGCAGGUCGACUCUAGAAAACAUG
[9]
  binding signal: 2.94 log2 enrichment (interaction score)

## GGCUAGAACUAGUGGAUCCCCCGGCGCCCGGCGGCUCGAGCCCGGGUAAGUGAAAAUAGUCUGCAUGCCGCCGGGCGCCAUGCCUGCAGGUCGACUCUAGAAAACAUG
[5]
  binding signal: 3.49 log2 enrichment (interaction score)
[10]
  binding signal: 7.07 log2 enrichment (interaction score)
